# Assay outcomes (PubChem BioAssay)
# VACV Venus inh: qHTS for Stage-Specific Inhibitors of Vaccinia Orthopoxvirus: Venus Reporter Primary qHTS | AID 720580, 2013 | hit rate 0.46% among 330,000 | Potency, µM (titrated, usually from 36.5 µM), inactives show at the highest dose activity change, negative = inhibition, usual class: inhibitors | Vaccinia virus Venus reporter expression, fluorescence; calls by dose curve; tested in A549 cells; also: potency is read from the fitted curve at half-maximal effect; nearly all actives have a fitted effect of over 30% in size
# Marburg entry inh: qHTS for inhibitors of binding or entry into cells for Marburg Virus; Marburg virus pseudotyped entry inhibition, cell reporter; Potency, µM (series often up to 37.8 µM), inactives show at the top dose activity change, negative = inhibition, usual class: inhibitors; hit rate 1.8% among 300,000; AID 540276, 2011; calls by dose curve; tested in HEK293 cells; also: potency is read from the fitted curve at half-maximal effect
# Lassa entry inh: qHTS for Inhibitors of binding or entry into cells for Lassa Virus; Potency, µM (series often up to 37.9 µM), without a hit: top-dose activity change, negative = inhibition, most hits filed as inhibitors; Lassa virus pseudotype entry inhibition, cell reporter; hit rate 1.2% among 300,000; AID 540256, 2011; calls by dose curve; tested in HEK293 cells; also: potency is read from the fitted curve at half-maximal effect; nearly all actives have a fitted effect of over 50% in size
# VACV mCherry inh: qHTS for Stage-Specific Inhibitors of Vaccinia Orthopoxvirus: mCherry Reporter Primary qHTS | Vaccinia virus mCherry reporter infection, fluorescence | AID 720579, 2013 | hit rate 0.63% among 310,000 | Potency, µM (titrated, usually from 36.5 µM), for the others: at the highest dose activity change, negative = inhibition, actives largely listed as inhibitors; calls by dose curve; tested in A549 cells; also: potency is read from the fitted curve at half-maximal effect; nearly all actives have a fitted effect of over 35% in size
# HCMV antiviral: qHTS Assay for inhibitors of the human cytomegalovirus (HCMV); hit rate 4.5% among 410,000; HFF cells, HCMV-luciferase reporter, 72 h; stronger effect = lower value; AID 1259415, 2018; activity change, negative = inhibition, % at 57.5 µM; in the data active = activity change below about -60%; inconclusive = no clear call, values can overlap the other calls; inactive = above about -39%
#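 Luciferase read-out from HCMV-luciferase-infected HFFs (MOI 1 PFU/cell) 72 h post infection at 37C; compounds added after 16 h cell attachment; activity normalized between buffer-only basal and Salinomycin (10uM) inhibitor controls.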
# FMDV inh: High Throughput Screening for Foot and Mouth Disease Virus Antivirals; FMDV antiviral cell-based qHTS; Potency, µM (series often up to 57.9 µM), inactives show at the top dose activity change, negative = inhibition, usual class: inhibitors; hit rate 1.2% among 410,000; calls by dose curve; tested in HEK293T cells; also: read-out not given here; potency is read from the fitted curve at half-maximal effect; nearly all actives have a fitted effect of over 45% in size
# * hit, by the source's call; i = inactive; u = inconclusive; x = no result shown; + = active, no number; ! = a repeat was not active; [ ] = another dose, or the depositor's remark. A selection: hits, their analogues and other compounds. The true share with any hit is near 6.5%. % is scaled to controls: 0 for no effect and ±100 for the full control effect.
SMILES,VACV Venus inh,Marburg entry inh,Lassa entry inh,VACV mCherry inh,HCMV antiviral,FMDV inh
COc1ccc(-c2c(-c3ccc4c(c3)OCO4)noc2-c2ccsc2)cn1,-12%,x,x,-1%,x,x
O=C(CSCc1ccc(F)cc1)N1CCOCC1,x,4%,12%,x,39,49%
Cn1c(=O)c2sccc2n2c(CCCC(=O)Nc3ccc(Oc4ccc(Cl)cc4)cc3)nnc12,-29%,x,-13%[46.1 µM],u,-76*,u
S=C1NCCN1c1ccc(Cl)cc1,x,x,x,x,-19,x
COc1ccc(NC(=O)CN(c2cc(C)cc(C)c2)S(=O)(=O)c2c(C)noc2C)cc1Cl,-2%,-12%[46.1 µM],0%[46.1 µM],-14%,-23,-23%
NC(=O)c1nsc(C(=O)N(c2ccccc2)C(C(=O)NC2CCCC2)c2ccc3ncccc3c2)c1N (stereo unspecified),9%,-26%[46.1 µM],x,10%,u,u
Cc1nc2c(=O)n(C)c(=O)nc-2n(C)n1,0.5µM*,0.89µM*,0.56µM*,u,-103*,2.8µM*
CCc1ccc(C2=NN(c3ccc(S(N)(=O)=O)cc3)C(c3ccc(F)cc3)C2)cc1 (stereo unspecified),u,u,7.9µM*,u,-11,-10%
COc1ccc(F)cc1CN1CCN(c2ncnc3scc(-c4ccccc4)c23)CC1,-7%,u,u,-13%,-75*,u
COc1cc2nc(C3CCC3)nc(N3CCN(c4ccccc4OC)CC3)c2cc1OC,u,u,u,u,25,u
COc1ccc(CCNC(=O)CCCn2c(=O)c3ccccc3n(Cc3ccccc3C)c2=O)cc1OC,-10%,-2%[46.1 µM],4%[46.1 µM],-17%,14,10%
O=C(N/N=C1/C[C@@H](O)[C@@H](O)[C@@H]2[C@@H]3C(=O)N(c4cccc(Oc5ccccc5)c4)C(=O)[C@H]3CC[C@H]12)OCc1ccccc1,x,4%[14.2 µM],x,x,x,x
Cc1ccc(-c2cc(-c3ccccc3)cc(-c3ccccc3)[n+]2-c2ccc(C(=O)O)cc2)cc1,-17%,x,x,-9%,-17,-16%
O=C1/C(=C/c2ccncc2)SC(=S)N1Nc1ccccc1,65%,u,-11%,0%,100,20µM*
COC(=O)C1=CN(c2ccc(C(C)(C)C)cc2)C(N)=C(C#N)C1c1cccc2ccccc12 (stereo unspecified),-12%,x,x,8.9µM*,u,-4%
CC1(c2ccccc2)OC(C(=O)O)=CC1=O (stereo unspecified),x,x,x,x,x,-11%
COC(=O)C1=C(C)N(Cc2ccccc2)C(=NCC(C)C)NC1c1cccc(C(F)(F)F)c1 (stereo unspecified),x,9%[14.2 µM],u,x,x,x
CCOC(=O)N(C)C[C@H]1OCc2cnnn2CCCC(=O)N([C@H](C)CO)C[C@@H]1C,x,x,x,x,-10,x
N#CC1=C(N)OC2=C(C(=O)CC(c3ccco3)C2)C1c1ccc(OCc2c(F)cccc2Cl)cc1 (stereo unspecified),-19%,u,u,x,8,-25%
Cc1ccc2sc(N(CCCN(C)C)C(=O)c3ccc(S(=O)(=O)N(C)C4CCCCC4)cc3)nc2c1C,u,u,13µM*,u,-35,-4%
CCOc1ccccc1-n1c(CN2CCN(C(=O)c3ccco3)CC2)nc2ccccc2c1=O,x,-5%,7%,x,-105*,-30%
CC1(C)Cc2ccccc2C2=C(C(=O)N3CCCCCC3)C(=O)C(=O)N21,x,-11%,14%,x,-9,1%
CCn1c(COc2ccc(C)cc2)nnc1SCc1nc2ccccc2[nH]1,x,u,-14%,x,-65*,u
CCCc1cc(=O)[nH]c(SCC(=O)Nc2sc3c(c2C#N)CCC(C)C3)n1 (stereo unspecified),-24%,33%[46.1 µM],-10%[46.1 µM],-4%,-61*,7%
CCCCN1CC(COCc2ccccc2)Oc2cccc(N3CCCCC3)c2S1(=O)=O (stereo unspecified),x,x,x,x,-13,x
SMILES,VACV Venus inh,Marburg entry inh,Lassa entry inh,VACV mCherry inh,HCMV antiviral,FMDV inh
COc1ccccc1C(=O)Nc1ccc(-c2cc(C(F)(F)F)nn2-c2ccccc2)cc1,-28%,u,-27%[46.1 µM],u,-61*,u
CCOC(=O)C1CCCN(Cc2nc(N)nc(Nc3ccc(Cl)cc3)n2)C1 (stereo unspecified),-23%,7.1µM*,-8%,-21%,u,28µM*
COc1ccc(NC(=O)c2cnc(N3CCCCC3)c3ccccc23)cc1Cl,-21%,x,-26%[46.1 µM],-16%,-22,u
CC(=O)Nc1ccc(Nc2cc(C)nc3c(-c4ccc(Cl)cc4)cnn23)cc1,-23%,u,u,u,-70*,11%
Cc1cc(NCCCn2ccnc2)n2ncc(-c3ccc(Cl)cc3)c2n1,u,u,u,13µM*,14,3%
O=S(=O)(NCc1ccncc1)c1ccc(Br)s1,u,u,-16%,-26%,-61*,-16%
CCCc1nc2oc3c(NCCOCCO)ncnc3c2c2c1COC(C)(C)C2,x,-20%,-3%,x,-102*,u
COc1cc(OC)cc(C(=O)NCC(=O)OCC(=O)/C=C2/N(C)c3ccccc3C2(C)C)c1,11%,u,-3%[46.1 µM],i,-23,-36%
CC1Cc2cc(S(=O)(=O)NCc3ccccc3Cl)ccc2N1C(=O)C1CCC1 (stereo unspecified),-26%,x,u,-26%,u,-14%
O=c1c2ccccc2nc2n1C(CSc1ccc(F)cc1)CS2 (stereo unspecified),-2%,u,5%[46.1 µM],i,-35,9%
CCOC(=O)N1CCN(Cc2nc3cc(NC(=O)c4ccc(OC)cc4)ccc3n2C(C)C)CC1,u,u,u,u,-36,0%
O=C(Nc1ccc2nc(SCC(=O)N3CCOCC3)sc2c1)c1ccc(F)cc1,-19%,u,19%[46.1 µM],-11%,-31,-16%
CC1(C(=O)O)C2CCC(O2)C1(C)C(=O)O (stereo unspecified),x,4.1µM*,3.3µM*,x,x,x
COc1ccc(/C=C/C(=O)c2c(O)ccc3c(C)cc(=O)oc23)cc1,x,x,x,x,-78*,-25%
C/C(N)=C(/C#N)C(=O)CSc1nnc(Nc2c(C)cccc2C)s1,3%,u,-3%[46.1 µM],-24%,-67*!,5%
CC(=O)OC[C@H]1O[C@@H](ON=C2C[C@@H](O)[C@@H](O)[C@@H]3[C@H]4C(=O)N(C5CCCCC5)C(=O)[C@@H]4CC[C@@H]23)[C@H](OC(C)=O)[C@@H](OC(C)=O)[C@H]1OC(C)=O,x,-25%[14.2 µM],x,x,x,x
Cc1ccc(C(=O)Nc2nnc(S(=O)(=O)N(C)Cc3ccc(F)cc3)s2)cc1,-1%,x,4%[46.1 µM],-3%,+,29%
COc1ccc(C(=O)Nc2cccnc2Cl)cc1OC,x,x,x,x,-87*,1%
CCOC(=O)[C@]12CCCC=C1N(Cc1ccco1)C(=O)[C@H](CC(=O)N1CCSCC1)C2,-7%,x,x,-3%,-82*,-12%
O=C(C[n+]1ccc(-c2cc(C(=O)Nc3cccc(C(F)(F)F)c3)c3ccccc3n2)cc1)c1cccc([N+](=O)[O-])c1,2%,u,-24%[46.1 µM],-26%,-66*,u
O=C(Nc1ccc(C(=O)N2CCN(c3ccccc3F)CC2)cc1)C1=CSCCO1,x,x,x,x,-61*,24%
O=C(Nc1ccc(N2CCOCC2)c(S(=O)(=O)Nc2ccccc2Cl)c1)c1ccccc1,x,x,x,x,-22,44%
Cc1cccc(C(=O)OC(C)C(=O)Nc2ccc(S(=O)(=O)N3CCCC3)cc2)c1O (stereo unspecified),-11%,-40%,u,-15%,-14,-20%
COc1ccc(-n2nnnc2SCC(=O)N2C(C)CCCC2C)c(OC)c1 (stereo unspecified),-13%,-23%,-8%,0%,-79*,x
CCc1nc(N)nc(N)c1-c1ccc(N(C)Cc2ccccc2)c([N+](=O)[O-])c1,1µM*,0.89µM*,u,u,-97*,22µM*
